Source: PubChem BioAssay (National Center for Advancing Translational Sciences (NCATS))
This is a sample that favours compounds with a hit; in the whole collection about 18% have one here.
TDP1 inh – inhibitors of human tyrosyl-DNA phosphodiesterase TDP1; Q9NUW8; recombinant TDP1, AlphaScreen DNA substrate cleavage; Potency, µM (titrated, usually from 130 µM), for the others: at the highest dose activity change, negative = inhibition, usual class: inhibitors; hit rate 0.28% among 350,000; AID 485290; further: nearly all actives have a fitted effect of over 40% in size
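Recombinant E. coli-expressed Tdp1 (1 nM) preincubated with compound 15 min at RT, then 5'-biotin/3'-phosphotyrosine-FITC DNA substrate (15 nM) added for 5 min. AlphaScreen beads (10 ug/ml) added, 10 min RT; tyrosine-FITC cleavage read as signal loss.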
DT40 TDP1 no CPT – qHTS for Inhibitors of human tyrosyl-DNA phosphodiesterase 1 (TDP1): qHTS in cells in absence of CPT. Potency, µM (doses to about 46.2 µM), for the others: at the highest dose activity change, negative = growth inhibition, most hits filed as inhibitors. hit rate 15% among 420,000. DT40 Tdp1-/- hTDP1 cells, no CPT, ATP luminescence, 48 h; further: nearly all actives have a fitted effect of over 55% in size
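Compound effects on proliferation are scored in DT40 Tdp1-/-;hTDP1 cells in the absence of CPT. ATP levels (CellTiter-Glo luminescence) are recorded after a ≥48 hr, 37 °C incubation.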
TDP1 cell CPT – DT40-hTDP1 cell growth loss with CPT | chicken DT40 Tdp1-/-;hTDP1 cells + 20 nM CPT, ATP luminescence, 48 h | Potency, µM (titrated, usually from 46.2 µM), without a hit: top-dose activity change, negative = growth inhibition, actives largely listed as inhibitors | hit rate 12% among 420,000 | AID 686979; further: nearly all actives have a fitted effect of over 55% in size
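Chicken DT40 Tdp1-/- cells stably complemented with human TDP1 were seeded at 400 cells/well in medium containing 20 nM camptothecin, exposed to pin-transferred compounds, and grown at 37 °C for at least 48 hr. Viability was read as ATP luminescence.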
PLK1 PBD block – PLK1 (human) polo-box domain binding inhibition. hit rate 2.8% among 360,000. Plk1 PBD binding of FITC phosphopeptide, fluorescence polarization. P53350. Potency, µM, inactives show max response, negative = inhibition, most hits filed as inhibitors; further: series mostly up to about 57 µM; nearly all actives have a fitted effect of over 65% in size
VDR inh – vitamin D3 receptor (human) inhibition | VDR-SRC2-3 peptide fluorescence polarization, 2 h | Potency, µM, for the others: max response, negative = inhibition, actives largely listed as inhibitors | hit rate 0.93% among 400,000
Target sequence (P11473 whole entry, looked up): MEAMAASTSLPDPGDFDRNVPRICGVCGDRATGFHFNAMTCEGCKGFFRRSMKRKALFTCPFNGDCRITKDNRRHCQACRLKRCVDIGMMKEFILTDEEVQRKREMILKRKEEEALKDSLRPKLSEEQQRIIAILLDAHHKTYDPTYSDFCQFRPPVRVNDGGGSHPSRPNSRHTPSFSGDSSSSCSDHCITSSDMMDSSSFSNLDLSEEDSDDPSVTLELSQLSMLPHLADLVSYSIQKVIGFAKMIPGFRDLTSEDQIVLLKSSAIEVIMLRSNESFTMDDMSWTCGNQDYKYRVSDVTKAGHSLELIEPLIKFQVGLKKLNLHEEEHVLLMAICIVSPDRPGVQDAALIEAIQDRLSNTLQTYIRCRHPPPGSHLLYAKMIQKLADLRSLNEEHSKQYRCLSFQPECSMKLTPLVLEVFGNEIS
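Compounds are added to VDR with labelled SRC2-3 coactivator peptide and held 2 h at room temperature. Inhibition of the VDR–peptide interaction is then read as a change in fluorescence polarization.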
GCN5L2 inh – GCN5L2 (KAT2A) acetyltransferase inhibition; Q92830; GCN5L2 HAT assay, ThioGlo1 CoA-SH fluorescence; Potency, µM (top dose mostly 58.9 µM), without a hit: at the highest dose activity change, negative = inhibition, actives largely listed as inhibitors; hit rate 0.21% among 390,000
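Compounds, pin-transferred from DMSO stocks, meet 20nM GCN5L2 for 15 min before the reaction begins with H3(1-25) peptide (75uM) and acetyl-CoA (70uM). Thiol-reactive ThioGlo1 reports CoA release over 20 min at room temperature.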
The depositor's hits bear a star; u = inconclusive; x = not tested or not shown; [ ] = another dose, or the depositor's remark. The call rests on the fitted dose curve; in most records, active means well fitted curve in the direction sought with a large enough effect; inconclusive means small, poorly fitted or top-dose-only effect, or another doubt; inactive means no such curve, though single readings can be large; an effect the other way counts as inactive or inconclusive. On the % scale 0 is the no-effect control and ±100 the full control effect; potency means the concentration at half of the fitted maximal effect.

SMILES	TDP1 inh	DT40 TDP1 no CPT	TDP1 cell CPT	PLK1 PBD block	VDR inh	GCN5L2 inh
CC(C)(C)N1C(=O)[C@H]2[C@H]3[C@H](O)[C@H](O)C/C(=N/OC[C@@H](O)COCc4ccco4)[C@@H]3CC[C@@H]2C1=O	4%[21 µM]	x	x	x	x	x
Cc1ccc(CNC(=O)[C@H](C)NC(=O)C2CCN(C(=O)[C@@H]3CCCN3C(=O)OC(C)(C)C)CC2)cc1	x	-30%	-22%	-2%	-10%	-21%
CC1Nc2ncnc(N3CCc4ccccc4C3)c2N(Cc2ccc(Br)cc2)C1=O (stereo not given)	2%	23µM*	16µM*	-3%	-15%	-6%
COc1ccc(CN2CSC(=S)N(Cc3ccc(OC)cc3)C2)cc1	0%	15µM*	4.6µM*	0%	-8%	-6%
CCOCCCn1c(SCC(=O)Nc2cc(C)ccc2C)nc2c(oc3ccccc32)c1=O	-2%	-14%	-13%	x	-18%	-4%
C1=Cc2ccccc2/C1=C/c1ccc(/C=C2\C=Cc3ccccc32)cc1	x	6%	8%	x	x	x
COC(=O)c1sc2nc3c(c(-c4cccs4)c2c1N)CCCC3	x	u	-14%	-13%	16%	-25%
Cc1nnc(SCC(=O)c2ccc(Cl)cc2)n(N)c1=O	-4%	-11%	-9%	6%	20µM*	-6%
c1ccc(CCc2nn3c(C4COc5ccccc5O4)nnc3s2)cc1 (stereo not given)	5%	u	u	24µM*	-77%	-17%
O=C(COC(=O)c1ccccc1NCCO)Nc1cc(C(F)(F)F)ccc1N1CCOCC1	-4%	u	18µM*	-3%	-5%	-9%
CSc1cccc(N2C(=O)C3CCCN3C2=S)c1 (stereo not given)	x	-20%	10%	11µM*	-7%	-19%
Cc1ccc(C(c2sc3nc(-c4ccco4)nn3c2O)N2CCC3(CC2)OCCO3)cc1 (stereo not given)	-3%	7%	-1%	x	12%	1%
Cc1cc2nc(-c3cccc(Br)c3)c(Cc3ccsc3)n2c(C)c1Br	x	u	u	-21%	x	x
O=C(NCC1CCOCC1)c1ccc(-c2ccc(F)c(F)c2)c2ccoc12	x	10µM*	12µM*	3%	x	x
CCn1ncc(C2=NOC(C(=O)NCc3ccc(Cl)cc3)C2)c1C (stereo not given)	0%	5.8µM*	5.8µM*	-6%	-14%	-2%
O=C(Nc1ccc(OC(F)(F)F)cc1)NC1CCC(Oc2ccc(C(=O)O)cc2)CC1 (stereo not given)	0%	-11%	u	-3%	-5%	-5%
CCn1c(SCC(=O)Nc2ccccc2OC)nc2ccccc2c1=O	2%	u	u	-4%	12%	0%
Cc1ccc(NC(=O)Cc2nnc(SCC(=O)NC3CCCC3)n2C)c(C)c1	x	-42%	-7%	-18%	6%	-4%
CNc1nc(-c2ccccc2)nc(-c2ccccc2)c1C#N	4%	-6%	u	1%	-7%	x
CCOc1ccc(N2CC(NC(=O)C(=O)c3c[nH]c4ccccc34)CC2=O)cc1 (stereo not given)	0%	u	-25%	x	5%	-15%
CN(Cc1cccc(F)c1)C(=O)CN1CCN(S(=O)(=O)c2ccc3c(c2)OCCCO3)CC1	1%	0%	-21%	-6%	-5%	-3%
CCCCN1C(=O)c2ccccc2NC1c1ccc(OC)c(COc2ccc(NC(C)=O)cc2)c1 (stereo not given)	-3%	x	x	x	x	x
COc1cc2c(cc1OC)/C(=C/C(=O)c1ccc(OC)c([N+](=O)[O-])c1)NCC2	x	18µM*	u	-13%	-20%	-10%
CCOc1ccccc1C1C(C(=O)Nc2ccccc2)=C(C)Nc2nc(-c3ccccc3)nn21 (stereo not given)	x	u	u	x	-6%	-7%
c1ccc2c(c1)nc(N1CCOCC1)c1nncn12	4%	u	-6%	1%	12%	-3%
SMILES	TDP1 inh	DT40 TDP1 no CPT	TDP1 cell CPT	PLK1 PBD block	VDR inh	GCN5L2 inh
COc1ccccc1N1CCN(C(=O)C2CC2)CC1	x	-11%	8%	-9%	9%	x
CC(=O)Nc1ccc(OCc2cccc(-c3nc4ccccc4c(=O)n3Cc3ccco3)c2)cc1	0%	x	x	x	x	x
CC(C)(C)c1ccc(OCCOCCn2c(-c3ccc(Cl)cc3)nc3ccccc3c2=O)cc1	x	-19%	-12%	x	-5%	-27%
Cc1cc(NC(=O)Nc2cc(C)nn2-c2ccccc2)n(-c2ccccc2)n1	-4%	-3%	-3%	1%	1%	0%
Cc1c(C(=O)NCc2ccccc2Cl)sc2nc3n(c(=O)c12)CCCC3	13%	23µM*	u	x	15%	-6%
CCCc1c(C)[nH]c2ccc(C(=O)O)cc2c1=S	u	4%	0%	13µM*	-27%	2%
O=C(/C=C/c1ccc(O)cc1)c1ccccc1	8%	u	-25%	0%	-15%	-25%
O=[N+]([O-])CC(=Nc1ccc(Cl)cc1)N/N=C\c1oc(O)c2ccccc12	8%	u	u	17µM*	u	-10%
Cc1cc(N)n2ncc(-c3cccc(Br)c3)c2n1	0%	-20%	-7%	-8%	6%	-7%
Cc1ccc(C(=O)NCc2ccc(F)cc2)cc1NC(=O)c1nsc2ccccc12	3%	23µM*	u	x	13%	-20%
CCCCCCNC(=O)c1c(O)c2cccc3c2n(c1=O)CCC3	-6%	29µM*	u	-7%	2%	-28%
COc1cc2c(C#CCCO)c(-c3ccsc3)oc(=O)c2cc1OC	1%	8.2µM*	u	-2%	-6%	-9%
Cc1c(OCC(=O)NC2CC(C)(C)NC(C)(C)C2)ccc2c3c(c(=O)oc12)CCC3	4%	-26%	u	-10%	-18%	-1%
CCOc1cc(C(=O)N/N=C/c2cn(-c3ccccc3)nc2-c2cc3ccccc3o2)cc(OCC)c1OCC	x	13µM*	23µM*	-3%	-8%	x
COC(=O)c1ccc(CN(C(C)=O)c2ccccc2)o1	2%	-5%	-13%	27µM*	u	-10%
COc1ccc(OC)c(C2=Nn3c(nnc3-c3ccccc3OC)SC2)c1	10%	x	x	x	x	x
O=S(=O)(CCc1ccccc1)c1nc2ccccc2s1	3%	x	x	x	-12%	x
CSCCC(C(=O)NC(C)(C)C)n1c(-c2ccc(C)cc2)nc2ccccc21 (stereo not given)	x	u	u	7%	x	x
CN1/C(=C/C(=S)NC(=O)C2CCC2)C(C)(C)c2ccccc21	7%	18µM*	16µM*	-16%	-19%	-17%
COCCCN(C(=S)Nc1cc(Cl)cc(Cl)c1)C(C)c1ccncc1 (stereo not given)	4%	u	u	21µM*	u	19%
